Among all 420,000 compounds or so, about 64,000 (15%) were called active. Not shown: some 27% with an inconclusive outcome. Calls follow the shape of the dose curve; as a rule, active = well fitted inhibition curve with a large enough effect; inconclusive = small, poorly fitted or top-dose-only effect; inactive = flat fitted curve, though single readings scatter. These entries were drawn from the full list. Where a call stands in place of a potency, no number is given.
Experiment: qHTS for Inhibitors of human tyrosyl-DNA phosphodiesterase 1 (TDP1): qHTS in cells in absence of CPT; also: nearly all actives have a fitted effect of over 55% in size
Conditions: DT40 Tdp1-/- hTDP1 cells, no CPT, ATP luminescence, 48 h; activity change, negative = growth inhibition: at 46.2 µM (top of the series)
Outline: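 DT40 Tdp1-/-;hTDP1 cells, no CPT (DMSO vehicle only), 400 cells/well; compounds pin-transferred; ≥48 hr, 37 °C; CellTiter-Glo 30 min RT dark, luminescence read.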
Potency is read from the fitted curve at half-maximal effect.

SMILES | Potency
COc1ccc(OC)c(NC(=O)c2ccc3c(c2)C(=O)N(c2ccc(OC(C)=O)cc2)C3=O)c1 | inactive
CC(=O)NCCC(=O)Nc1nc(C)c(Cc2ccc3c(c2)OCO3)s1 | inactive
COc1ccc(Cc2cc(-c3ccc(F)cc3)n[nH]c2=O)cc1 | 13 µM (active)
COc1cc(OC)c(C(=O)NNC(=O)c2ccccc2-n2cccc2)cc1OC | inactive
CCN(CC)CCNC(=O)Cn1ncc2c3ccccc3n(Cc3ccccc3C)c2c1=O | 25.9 µM (active)
CCOC(=O)c1ccc(N2C(=O)c3n[nH]c(C)c3C2c2ccc(O)c(OC)c2)cc1 (stereo unspecified) | 18.4 µM (active)
Cc1ccc(NC(=O)CN(C)C(=O)c2ccc(Br)o2)cc1 | inactive
CCCCCCOc1ccc(OC(=O)c2cccnc2)cc1 | 13 µM (active)
N#CC1=C(N)Oc2c(sc3ccccc23)C1c1ccco1 (stereo unspecified) | 5.17 µM (active)
CN(C)C(=O)c1cc(Br)ccc1Cl | inactive
Cc1ccccc1C(OCCN(C)C)C1CCCCC1 (stereo unspecified) | 29.1 µM (active)
COc1c(Cl)cc(C(=O)Nc2ccc(Cl)cn2)cc1Cl | inactive
O=C(Cc1ccc(Cl)cc1)c1ccccc1 | inactive
Cc1ccc(C(C)(C)C)c(OCCCCN2CCCC2)c1 | 29.1 µM (active)
Cc1cccc(C(=O)OC(C)CN2CCCC2)c1 (stereo unspecified) | inactive
CCN1CCN(C(=O)C2(NC(=O)Nc3cccc(F)c3)CCCCC2)CC1 | inactive
CCCCOc1ccc(Cn2c(=O)oc3ccc(C)cc32)cc1OC | 14.6 µM (active)
CCNC(=S)N(CCN(CC)CC)Cc1cc2cc3c(cc2[nH]c1=O)OCO3 | inactive
CCCCN(C(=O)c1ccc(OC(F)(F)F)cc1)c1c(N)n(CCC)c(=O)[nH]c1=O | inactive
COc1ccc(CN(C)CCn2cc(C(=O)N3CCSCC3)nn2)cc1C | inactive
CCN(c1ccccc1)S(=O)(=O)c1ccc2[nH]c(=O)[nH]c2c1 | inactive
Cc1ccc(OCC(=O)OC(C)CN(C)Cc2ccccc2)cc1 (stereo unspecified) | inactive
O=C(O)c1ccc(NN=CC2=C(N3CCOCC3)/C(=C/c3ccccc3)CC2)cc1 | 3.26 µM (active)
COc1ccc(Nc2cc(C(=O)NCCCN(C)c3ccccc3)c3ccccc3n2)c(OC)c1 | 11.6 µM (active)

SMILES | Potency
Cc1ccc(CN(C(=O)COc2ccc(Cl)cc2C)C2CCS(=O)(=O)C2)o1 (stereo unspecified) | 23.1 µM (active)
O=[N+]([O-])c1ccc(N(CCO)Cc2ccccc2)c([N+](=O)[O-])c1 | inactive
CCOC(=O)c1ccc(-n2c(C)nc3c(cnn3-c3ccccc3C)c2=O)cc1 | inactive
O=S(=O)(Cc1nnnn1-c1ccc(Br)cc1)c1ccc(F)cc1 | inactive
COc1cc2c(cc1OC)CN(CC(=O)Nc1ccc(F)cc1)CC2 | inactive
CCc1cc(=O)oc2cc(C)cc(OC(C)C(=O)O)c12 (stereo unspecified) | inactive
COC(=O)c1sccc1NC(=O)CC1C(=O)NCCN1C(=O)Nc1ccc(F)cc1F (stereo unspecified) | inactive
CC(=O)N/C(=C\c1ccccc1)C(=O)OC(C)C(=O)N(C)c1ccccc1 (stereo unspecified) | inactive
CC(C)Cc1nnc(NC(=O)CN2C(=O)NC3(CCCCC3)C2=O)s1 | inactive
O=C(NC1CC(=O)N(c2ccc(F)cc2)C1)c1cccs1 (stereo unspecified) | inactive
c1ccc(C2=Nc3cccc4cccc(c34)N2)cc1 | 11.6 µM (active)
COc1ccccc1OCCC(=O)OCC(=O)NCc1ccccc1 | inactive
CN(C)/C=C/c1c(C#N)c(=O)ncn1Cc1ccccc1 | inactive
COc1cccc(N2CC(C(=O)NCc3n[nH]c(=O)c4ccccc34)CC2=O)c1 (stereo unspecified) | inactive
O=C1[C@H]2[C@@H](c3ccc(C(F)(F)F)cc3)N[C@]3(CCCN(Cc4ccc(Br)cc4)C3=O)[C@H]2C(=O)N1Cc1ccccc1 | 23.1 µM (active)
CC(NCC(=O)Nc1ccccc1C(=O)NC1CC1)c1ccccc1Cl (stereo unspecified) | inactive
CC1=Nn2c(nnc2-c2ccccc2)SC1 | inactive
O=C(CC1NCCNC1=O)Nc1ccc(Oc2ccccc2)cc1 (stereo unspecified) | inactive
Cc1ccc(S(=O)(=O)N2CCCC2C(=O)OCc2nc3sc(C)c(C)c3c(=O)[nH]2)cc1 (stereo unspecified) | inactive
O=C(O)c1cc([N+](=O)[O-])c(Nc2cccc3ccccc23)c([N+](=O)[O-])c1 | inactive
Cc1nc(N)nc(Cl)c1CCC1OCCO1 | inactive
COC(=O)c1sccc1NC(=O)CCC1CCCC1 | inactive
CC(=O)Nc1ccc(Nc2nc3c(S(=O)(=O)c4ccc(C)c(C)c4)nnn3c3ccccc23)cc1 | inactive
CCCOc1ccc(N2CC(C(=O)Nc3ccccn3)CC2=O)cc1 (stereo unspecified) | inactive

SMILES | Potency
CC(Sc1nnc(-c2cccs2)n1C1CC1)C(=O)NCC1CCCO1 (stereo unspecified) | inactive
CC1CCN(c2ccc3c(c2)S(=O)(=O)c2cc(C(=O)O)ccc2C3=O)CC1 | inactive
CCCCn1c(N)c(N(CC)C(=O)/C=C/c2ccco2)c(=O)[nH]c1=O | inactive
Cc1ccnc(N2CCCC(C(=O)NC3CC3)C2)n1 (stereo unspecified) | inactive
COc1ccc(-c2nn3c(-c4ccc(OC)cc4)nnc3c3ccccc23)cc1 | inactive
Cc1nnc(SCc2cc(=O)[nH]c(N3CCN(Cc4ccccc4)CC3)n2)s1 | inactive
CN(C(=O)COC(=O)c1cc(-c2ccco2)nc2ccccc12)C1CCS(=O)(=O)C1 (stereo unspecified) | inactive
CCC1(c2ccccc2)NC(=O)N(CC(=O)c2ccc3c(c2)OCO3)C1=O (stereo unspecified) | inactive
O=C(Nc1ccccc1C(=O)N1CCCCCC1)c1ccccc1Cl | inactive
CNC(=O)NCCN1CCCC1=O | inactive
C[C@@H]1NC(=O)c2cc([N+](=O)[O-])cc(F)c2NCCC[C@@H](C(N)=O)NC(=O)[C@H](CC(N)=O)NC1=O | inactive
COc1ccc(S(=O)(=O)N2CCN(CC(=O)NCC3(N4CCOCC4)CCCCC3)CC2)cc1 | inactive
O=C1OCC2=C1C(c1ccc(Cl)cc1)c1cc3c(cc1O2)OCO3 (stereo unspecified) | 16.4 µM (active)
CCOc1ccc(NC(=O)CSc2c3c(nc4ccccc24)CCCC3)cc1 | 16.4 µM (active)
Cc1cc(C)c(C)c(S(=O)(=O)N[C@@H](C)C(=O)OC(C)C(=O)NC(N)=O)c1C (stereo partly specified) | inactive
CCN(CC)C(=O)CN(c1cccc([N+](=O)[O-])c1)S(=O)(=O)c1ccccc1 | inactive
COc1ccc(C(=O)NCc2nnc(SCC(=O)Nc3cccc(OC)c3)o2)cc1 | inactive
COC(=O)[C@H]1[C@H]2C[C@H]3c4[nH]c5ccccc5c4CCN3C[C@@H]2CC[C@@H]1O | inactive
CCn1c(C(O)c2cc(OC)ccc2OC)nc2ccccc21 (stereo unspecified) | inactive
O=C(N/C(=C\c1ccc([N+](=O)[O-])cc1)C(=O)N1CCCCC1)c1ccco1 | inactive
CN(CC(=O)NCc1ccncc1)S(=O)(=O)c1ccc(Br)cc1 | inactive
Cc1ccc([C@H]2N[C@]3(CCCN(CC4CCCCC4)C3=O)[C@H]3C(=O)N(Cc4ccccc4)C(=O)[C@@H]23)cc1 | 23.1 µM (active)
COc1ccc(S(=O)(=O)N2CCOCC2)c(C)c1C | inactive
